Experimental data as given in PubChem BioAssay (EPA / NIEHS).
The source made the active and inactive calls. Rule for the calls: active = hit-call score of the fitted dose curve at least 0.9, where 1 is the maximum; inactive = score below 0.9.

How the values were obtained:
Details in all cases: mRNA level, 48 h; actives raise or lower the signal
[1] = read-out: Cytochrome P450 3A4 (Homo sapiens) (UniProt P08684); experiment: LTEA_HepaRG_CYP3A4: Life Technologies and Expression Analysis (LTEA) Assay for CYP3A4 using HepaRG (AID 2283487)
Procedure, shortened: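 CYP3A4 transcript measured by TaqMan qRT-PCR and normalized to three housekeeping genes after 48 h chemical exposure of human HepaRG cells. Top concentration 100 uM, half-log steps, 0.5% DMSO vehicle; gain or loss fitted against DMSO baseline.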

[2] = read-out: DNA damage-inducible transcript 3 (DDIT3), DDIT3 (gene 1649); experiment: LTEA_HepaRG_DDIT3: Life Technologies and Expression Analysis (LTEA) Assay for DNA damage-inducible transcript 3 (DDIT3) using HepaRG (AID 2283488)
Procedure, shortened: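 Changes in DDIT3 transcript, in either direction relative to 0.5% DMSO vehicle, were quantified by TaqMan qRT-PCR after 48 h chemical exposure of HepaRG cells at 8 concentrations, maximum 100 uM.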

[3] = read-out: Pro-epidermal growth factor (Homo sapiens) (UniProt P01133); experiment: LTEA_HepaRG_EGF: Life Technologies and Expression Analysis (LTEA) Assay for Epidermal growth factor (EGF) using HepaRG (AID 2283489)
Procedure, shortened: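 EGF expression changes in human HepaRG cells are scored by bidirectional fitting relative to 0.5% DMSO controls. Chemicals are tested at eight half-log concentrations up to 100 uM for 48 h in serum-free induction medium.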

[4] = read-out: Ezrin (EZR), EZR (gene 7430); experiment: LTEA_HepaRG_EZR: Life Technologies and Expression Analysis (LTEA) Assay for Ezrin (EZR) using HepaRG (AID 2283491)
Procedure, shortened: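 HepaRG, 48 h chemical exposure, 8-pt half-log series from 100 uM, 0.5% DMSO vehicle, duplicates. Read-out: EZR mRNA by TaqMan qRT-PCR (Fluidigm array), housekeeping-normalized; bidirectional curve fit vs DMSO baseline.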

[5] = read-out: Cytochrome P450 3A7 (Homo sapiens) (UniProt P24462); experiment: LTEA_HepaRG_CYP3A7: Life Technologies and Expression Analysis (LTEA) Assay for CYP3A7 using HepaRG (AID 2283492)
Procedure, shortened: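 Cells were thawed, plated, cultured 48 h, then treated for a further 48 h with chemicals (eight-point half-log series from 100 uM, 0.5% DMSO). RNA was isolated and CYP3A7 expression quantified by qRT-PCR normalised to ACTB, GAPDH and POLR2A.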

[6] = read-out: Fatty Acid-Binding Protein 1 (FABP1), FABP1 (gene 2168); experiment: LTEA_HepaRG_FABP1: Life Technologies and Expression Analysis (LTEA) Assay for Fatty Acid-Binding Protein 1 (FABP1) using HepaRG (AID 2283494)
Procedure, shortened: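 Differentiated human HepaRG cells were exposed in duplicate for 48 h in serum-free induction medium to 8-point half-log concentration series topping at 100 uM in 0.5% DMSO. FABP1 mRNA measured by TaqMan qRT-PCR, normalized to ACTB/GAPDH/POLR2A; bidirectional fit versus DMSO.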

[7] = read-out: Cytochrome P450 4A22 (Homo sapiens) (UniProt Q5TCH4); experiment: LTEA_HepaRG_CYP4A22: Life Technologies and Expression Analysis (LTEA) Assay for Cytochrome P450 4A22 (CYP4A22) using HepaRG (AID 2283495)
Procedure, shortened: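 Cryopreserved HepaRG cells, plated and cultured 48 h, then switched to serum-free induction medium and treated 48 h (duplicates, up to 100 uM, half-log steps, 0.5% DMSO). Expression change of CYP4A22 was fitted bidirectionally against vehicle.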

[8] = read-out: Cytochrome P450 7A1 (Homo sapiens) (UniProt P22680); experiment: LTEA_HepaRG_CYP7A1: Life Technologies and Expression Analysis (LTEA) Assay for Cytochrome P450 7A1 (CYP7A1) using HepaRG (AID 2283496)
Procedure, shortened: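 Gene expression endpoint in human HepaRG liver cells treated for 48 h with test chemicals (up to 100 uM, 0.5% DMSO). Values come from bidirectional concentration-response fitting versus DMSO.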

[9] = read-out: Glutathione S-Transferase (GSTA2), GSTA2 (gene 2939); experiment: LTEA_HepaRG_GSTA2: Life Technologies and Expression Analysis (LTEA) Assay for Glutathione S-Transferase (GSTA2) using HepaRG (AID 2283497)
Procedure, shortened: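 Human HepaRG cells, plated 48 h, then exposed in serum-free induction medium for 48 h to eight half-log concentrations up to 100 uM in 0.5% DMSO, duplicate. GSTA2 mRNA by qRT-PCR, normalized to ACTB/GAPDH/POLR2A; bidirectional fit versus DMSO.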

[10] = read-out: Glutamate-cysteine ligase catalytic (GCLC), GCLC (gene 2729); experiment: LTEA_HepaRG_GCLC: Life Technologies and Expression Analysis (LTEA) Assay for Glutamate-cysteine ligase catalytic (GCLC) using HepaRG (AID 2283498)
Procedure, shortened: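 Differentiated human HepaRG cells, plated 48 h then switched to serum-free induction medium, were exposed in duplicate for 48 h to 8 half-log concentrations topping at 100 uM in 0.5% DMSO. GCLC mRNA was quantified by qRT-PCR against ACTB, GAPDH and POLR2A.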

[11] = read-out: growth arrest and DNA damage 45 (GADD45G), GADD45G (gene 10912); experiment: LTEA_HepaRG_GADD45G: Life Technologies and Expression Analysis (LTEA) Assay for growth arrest and DNA damage 45 (GADD45G) using HepaRG (AID 2283499)
Procedure, shortened: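 Human hepatic HepaRG line treated 48 h with chemicals (eight concentrations, half-log steps from 100 uM); transcript induction or repression of GADD45G scored by qRT-PCR versus DMSO vehicle.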

[12] = read-out: Glutamate-cysteine ligase regulatory (GCLM), GCLM (gene 2730); experiment: LTEA_HepaRG_GCLM: Life Technologies and Expression Analysis (LTEA) Assay for Glutamate-cysteine ligase regulatory (GCLM) using HepaRG (AID 2283500)
Procedure, shortened: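 Human liver HepaRG cultures receive test chemicals for 48 hours at up to 100 uM in 0.5% DMSO. GCLM expression is measured by qRT-PCR and analysed for increases or decreases against vehicle.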

[13] = read-out: Glutathione S-transferase M3 (GSTM3), GSTM3 (gene 2947); experiment: LTEA_HepaRG_GSTM3: Life Technologies and Expression Analysis (LTEA) Assay for Glutathione S-transferase M3 (GSTM3) using HepaRG (AID 2283501)
Procedure, shortened: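 Changes in GSTM3 expression, an oxidative-stress marker, were scored by bidirectional curve fitting against 0.5% DMSO vehicle. Human HepaRG cultures received chemicals for 48 h in duplicate, highest concentration 100 uM with half-log dilutions.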

[14] = read-out: Heat shock 70 kDa protein 1 (HSPA1A), gene 3303; experiment: LTEA_HepaRG_HSPA1A: Life Technologies and Expression Analysis (LTEA) Assay for Heat shock 70 kDa protein 1 (HSPA1A) using HepaRG (AID 2283502)
Procedure, shortened: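 HSPA1A induction in human HepaRG liver cells is measured after 48 h of chemical treatment (100 uM maximum, 0.5% DMSO vehicle). Expression comes from qRT-PCR normalized to endogenous controls.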

[15] = read-out: Hypoxia-inducible factor 1-alpha (Homo sapiens) (UniProt Q16665); experiment: LTEA_HepaRG_HIF1A: Life Technologies and Expression Analysis (LTEA) Assay for Hypoxia-inducible factor 1 (HIF1A) Trancription factor using HepaRG (AID 2283503)
Procedure, shortened: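 HepaRG, 48 h exposure, 8-pt half-log series from 100 uM, 0.5% DMSO vehicle, duplicates. Readout: HIF1A transcript by qRT-PCR (Fluidigm array), housekeeping-normalised. Bidirectional curve fit vs DMSO baseline.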

[16] = read-out: 3-Hydroxy-3-Methylglutaryl-CoA Synthase 2 (HMGCS2), HMGCS2 (gene 3158); experiment: LTEA_HepaRG_HMGCS2: Life Technologies and Expression Analysis (LTEA) Assay for 3-Hydroxy-3-Methylglutaryl-CoA Synthase 2 (HMGCS2) using HepaRG (AID 2283504)
Procedure, shortened: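 Expression of HMGCS2 in human HepaRG liver cells is measured by qRT-PCR 48 h after dosing (highest 100 uM, half-log series, 0.5% DMSO). Values come from bidirectional concentration-response fitting with DMSO as baseline.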

HGF (gene 3082) = experiment: LTEA_HepaRG_HGF: Life Technologies and Expression Analysis (LTEA) Assay for Hepatocyte Growth Facto (HGF) using HepaRG (AID 2283505)
Procedure, shortened: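 Gain or loss of HGF mRNA in human HepaRG liver cells after 48 h chemical exposure; eight concentrations up to 100 uM with 0.5% DMSO vehicle, quantified by TaqMan qRT-PCR.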

[17] = read-out: Insulin Like Growth Factor 1 (IGF1), IGF1 (gene 3479); experiment: LTEA_HepaRG_IGF1: Life Technologies and Expression Analysis (LTEA) Assay for Insulin Like Growth Factor 1 (IGF1) using HepaRG (AID 2283506)
Procedure, shortened: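 Using human HepaRG liver cells, IGF1 transcript induction or suppression is measured 48 h after dosing across eight concentrations capped at 100 uM. Values derive from bidirectional concentration-response fitting with DMSO as baseline.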

CYP3A5 (gene 1577) = experiment: LTEA_HepaRG_CYP3A5: Life Technologies and Expression Analysis (LTEA) Assay for CYP3A5 using HepaRG (AID 2283493)
Procedure, shortened: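 mRNA induction or loss of CYP3A5 assessed in HepaRG after 48 h dosing, 100 uM top concentration, duplicate wells; TaqMan qRT-PCR with ACTB, GAPDH, POLR2A normalization; 0.5% DMSO as negative control.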

Measured: AC50

Sequence of Cytochrome P450 3A4 (Homo sapiens) (P08684 whole entry, looked up): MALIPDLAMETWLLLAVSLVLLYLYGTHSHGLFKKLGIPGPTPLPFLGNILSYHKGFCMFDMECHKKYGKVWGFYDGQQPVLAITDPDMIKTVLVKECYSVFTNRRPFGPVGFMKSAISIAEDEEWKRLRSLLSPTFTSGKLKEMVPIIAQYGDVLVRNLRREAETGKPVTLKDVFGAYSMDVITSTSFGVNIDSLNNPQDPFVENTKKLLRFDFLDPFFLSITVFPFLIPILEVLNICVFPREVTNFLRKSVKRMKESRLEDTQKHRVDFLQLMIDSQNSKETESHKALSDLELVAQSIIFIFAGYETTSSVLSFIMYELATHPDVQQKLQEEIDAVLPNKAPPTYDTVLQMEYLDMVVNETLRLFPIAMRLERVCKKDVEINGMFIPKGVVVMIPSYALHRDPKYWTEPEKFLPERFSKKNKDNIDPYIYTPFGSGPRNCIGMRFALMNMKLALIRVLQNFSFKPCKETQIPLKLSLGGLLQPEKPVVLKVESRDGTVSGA
Sequence of Cytochrome P450 3A7 (Homo sapiens) (P24462 whole entry, looked up): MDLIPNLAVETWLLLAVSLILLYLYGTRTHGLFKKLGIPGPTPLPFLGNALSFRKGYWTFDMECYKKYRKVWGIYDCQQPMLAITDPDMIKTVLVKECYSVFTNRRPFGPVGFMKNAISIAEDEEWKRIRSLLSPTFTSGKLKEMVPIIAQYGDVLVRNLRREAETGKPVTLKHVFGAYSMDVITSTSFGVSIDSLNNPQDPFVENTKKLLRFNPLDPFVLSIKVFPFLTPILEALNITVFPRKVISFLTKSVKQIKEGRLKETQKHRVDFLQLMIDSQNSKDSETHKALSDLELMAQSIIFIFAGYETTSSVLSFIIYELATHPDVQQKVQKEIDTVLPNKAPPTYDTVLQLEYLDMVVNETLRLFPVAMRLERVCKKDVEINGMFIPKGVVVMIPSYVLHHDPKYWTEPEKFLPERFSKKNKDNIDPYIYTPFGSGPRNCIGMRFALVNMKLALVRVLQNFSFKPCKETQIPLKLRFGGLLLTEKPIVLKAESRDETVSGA
Sequence of Hypoxia-inducible factor 1-alpha (Homo sapiens) (Q16665 whole entry, looked up): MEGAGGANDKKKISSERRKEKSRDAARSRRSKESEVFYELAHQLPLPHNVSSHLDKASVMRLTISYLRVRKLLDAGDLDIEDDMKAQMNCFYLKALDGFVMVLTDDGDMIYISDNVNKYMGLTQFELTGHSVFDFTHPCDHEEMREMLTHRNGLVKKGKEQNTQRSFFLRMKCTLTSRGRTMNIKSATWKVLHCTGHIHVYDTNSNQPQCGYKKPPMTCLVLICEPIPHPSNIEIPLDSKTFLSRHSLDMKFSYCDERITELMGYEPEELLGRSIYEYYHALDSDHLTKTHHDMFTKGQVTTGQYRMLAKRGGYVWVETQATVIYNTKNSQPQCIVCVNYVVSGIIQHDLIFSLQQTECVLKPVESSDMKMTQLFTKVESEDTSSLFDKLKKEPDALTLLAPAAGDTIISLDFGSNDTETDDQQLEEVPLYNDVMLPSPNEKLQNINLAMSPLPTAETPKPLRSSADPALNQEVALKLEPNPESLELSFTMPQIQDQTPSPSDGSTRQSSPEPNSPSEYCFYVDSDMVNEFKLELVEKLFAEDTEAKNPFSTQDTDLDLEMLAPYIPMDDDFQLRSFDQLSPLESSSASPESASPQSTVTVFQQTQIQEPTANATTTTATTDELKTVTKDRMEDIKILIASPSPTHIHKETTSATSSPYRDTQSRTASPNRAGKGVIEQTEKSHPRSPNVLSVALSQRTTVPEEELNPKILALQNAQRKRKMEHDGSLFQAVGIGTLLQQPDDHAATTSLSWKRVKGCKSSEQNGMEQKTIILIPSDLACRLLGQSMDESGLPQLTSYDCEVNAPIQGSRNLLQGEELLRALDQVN

CCC(C)(CC)c1cc(NC(=O)c2c(OC)cccc2OC)on1
active: [1] 0.541 µM | [2] 83.3 µM | [5] 1.39 µM | [6] 4.89 µM | [7] 19.5 µM | [10] 63.8 µM | [11] 80.1 µM | [17] 1.79 µM
not listed: CYP3A5 (gene 1577)
inactive: all other assays above

Cc1ccc(O)c(C)c1
not listed: [11] | CYP3A5 (gene 1577)
inactive: all other assays above

O=S(=O)(O)C(F)(F)C(F)(F)C(F)(F)C(F)(F)F
not listed: [11]
inactive: all other assays above

CC1=C2C[C@H]3[C@@H](CC=C4C[C@@H](O)CC[C@@]43C)[C@@H]2CC[C@]12O[C@@H]1C[C@H](C)CN[C@H]1[C@H]2C
not listed: [11] | CYP3A5 (gene 1577)
inactive: all other assays above

CCNc1nc(NC(C)C)nc(SC)n1
active: [1] 2.44 µM | [6] 28.3 µM | [8] 35.5 µM | [11] 63.9 µM | [16] 50 µM | [17] 33.2 µM
not listed: CYP3A5 (gene 1577)
inactive: all other assays above
